According to PubChem BioAssay AID1259343 (VanderVen Lab, College of Veterinary Medicine, Cornell …, 2017):
Hit rate of the full screen: of about 6,200 compounds, about 2,900 (47%) were called active. Cut-off read from the data, not from the text of the source: active = inhibition above about 50%; inactive = the rest. So high a share suggests a set chosen from earlier hits. The list shows a part of the results.

Test: Mycobacterium tuberculosis growth inhibition, primary screen (AID 1259343)
Settings: inhibition: at 10 µM, active compounds read high; outcome: 10 uM

Row | SMILES | inhibition
1 | CC(C)C(=O)Nc1ccc(Sc2nncs2)cc1 | 89.1% (active)
2 | NC(=S)Cc1nc2ccccc2[nH]1 | 98.2% (active)
3 | CC(=NNC(N)=S)C1=CC(C)(C)CCC1 | 90.9% (active)
4 | O=C(Nc1nnc(C(F)(F)F)s1)C1(c2cccc(Cl)c2)CC1 | 86.3% (active)
5 | CCCc1cc(=O)[nH]c(-n2nc(C)cc2NC(=O)c2ccccc2)n1 | 101% (active)
6 | CCc1ccc(NC(=O)N2CCN(c3nc(-c4ccc(Cl)cc4)nc(C)c3C)CC2)cc1 | 28.1% (inactive)
7 | C=CCSc1nnc(-c2sc3ccccc3c2Cl)o1 | 66.8% (active)
8 | O=C(NC(=S)NCc1ccccc1)C1CCCCC1 | -4.74% (inactive)
9 | CC1CCCC(C)C1NC(=O)Nc1nncc(-c2ccccc2)n1 (stereo unspecified) | 21.4% (inactive)
10 | COCCC(=O)N1CCC(C(=O)Nc2cccc(-c3cccc(Cl)c3)c2)CC1 | 8.7% (inactive)
11 | CN(Cc1ccc(Cl)cc1)Cc1cc2c(cc1O)CCC2 | 22.8% (inactive)
12 | CC(C)c1ccc(O)c(NC(=S)NC(=O)c2cncc(Br)c2)c1 | 99.5% (active)
13 | Clc1cccc(C2CCN(Cc3nc(COc4ccccc4)no3)C2)c1 (stereo unspecified) | 92.9% (active)
14 | COc1cccc(OC)c1OCCCOc1ccc(C)cc1Br | 87.8% (active)
15 | CC(C)CC(=O)Nc1nnc(C(C)(C)C)s1 | 17.4% (inactive)
16 | Oc1[nH]c2c(Cl)cc(Cl)cc2c1N=Nc1nc2ccccc2o1 | 101% (active)
17 | O=C1N(c2ccc3c(c2)OCO3)C(c2ccc3c(c2)OCO3)C1(F)F (stereo unspecified) | 102% (active)
18 | O=C(CSC(F)(F)F)Nc1cnn(-c2ccccc2)c1 | 63.6% (active)
19 | N#Cc1ccc(NS(=O)(=O)c2ccc(F)cc2)cc1 | 77.8% (active)
20 | O=[N+]([O-])c1ccc(C=NC2=NN(c3cccc(C(F)(F)F)c3)CC2)o1 | 87.8% (active)
21 | COC(=O)CSc1ncnc2c1nnn2-c1ccc(F)cc1 | 89.9% (active)
22 | CCCc1cc(=O)[nH]c(-n2nc(C)cc2NC(=O)c2cc(OC)cc(OC)c2)n1 | -22.1% (inactive)

Row | SMILES | inhibition
23 | Cc1c2cnnc(Sc3ccc(Cl)cc3)c2c(C)n1C | 64% (active)
24 | Cc1ccc(-c2cnn3c(NCCOCCO)cc(C(C)(C)C)nc23)cc1 | -3.38% (inactive)
25 | COc1ccc2c(c1)CCCN2Cc1ccc(C(N)=O)cc1 | 20.6% (inactive)
26 | CC(C)=CCC1=C(O)c2ccccc2C(=O)C1=O | 101% (active)
27 | O=C(C=Cc1cccs1)NC1CCCCCC1 | 61.3% (active)
28 | Clc1ccc(-n2cccc2CN2CCc3c([nH]c4ccccc34)C2c2ccccn2)nc1 (stereo unspecified) | 37.9% (inactive)
29 | COc1ccc(N2CCN(C(=O)CCl)CC2)cc1 | 77.2% (active)
30 | COC(=O)c1ccc(CN(Cc2ccc(C)s2)CC2CCCO2)o1 (stereo unspecified) | 73.4% (active)
31 | CC(=O)NCc1ccc(-c2nc(CCc3ccccc3)sc2C)s1 | 28% (inactive)
32 | Cc1sc2nc(-c3cccnc3)nc(NC(C)C(C)C)c2c1C (stereo unspecified) | -13.7% (inactive)
33 | COc1cccc(C(=O)CSc2nnc(NC(=O)c3cccc(Cl)c3)s2)c1 | 55.3% (active)
34 | CCOC(=O)CSc1ncnc2c1nnn2Cc1ccc(F)cc1 | -18.2% (inactive)
35 | O=C(c1ccccc1C(F)(F)F)N1CCC(c2nc(-c3ccc(Cl)cc3F)no2)CC1 | 15.5% (inactive)
36 | CC(C)Nc1nc(-c2ccc(Br)s2)cs1 | 17.8% (inactive)
37 | COc1ccc(Cl)c2sc(N(CCCN(C)C)C(=O)Cc3ccccc3)nc12 | 69.2% (active)
38 | O=C(NCC1CCCCN1)c1cc(OCC(F)(F)F)ccc1OCC(F)(F)F (stereo unspecified) | 84.3% (active)
39 | CCCCCNC(=O)N1CC2C3CCC(C3)C21 (stereo unspecified) | 28.6% (inactive)
40 | CC(C)(C)c1cc(/C=C(\C#N)C(N)=S)cc(C(C)(C)C)c1O | 102% (active)
41 | O=C(COc1ccccc1)N1CCc2ccc(O)cc2C1 | 68.5% (active)
42 | Cc1ccc(-c2csc(SCC(=O)NC(C)(C#N)C3CC3)n2)cc1 (stereo unspecified) | 0.22% (inactive)
43 | Brc1ccccc1-c1nnc(SCc2nnc(-c3ccco3)o2)o1 | -32.1% (inactive)
44 | Cc1ccc(C(=O)NCCN(C)c2ccccc2)c(C)c1 | 35.9% (inactive)

Row | SMILES | inhibition
45 | Cc1nonc1CN(C)C(=O)c1coc(COc2cccc(C(F)(F)F)c2)n1 | 22.3% (inactive)
46 | O=C(OCC(=O)N1CCCC1)c1ccc([N+](=O)[O-])o1 | 39% (inactive)
47 | c1cc2c(cc1Oc1nc(CN3CCOCC3)nc3sc4c(c13)CCC4)CCC2 | 22.2% (inactive)
48 | O=C(COc1ccc(F)cc1)NCCc1ccc(OC(F)F)cc1 | 90.5% (active)
49 | CC(C)c1ccc(CCNC(=O)CNc2ccc(C#N)c(Cl)c2)cc1 | 2.06% (inactive)
50 | CC1CCC(N(C)C(=O)NCc2ncc(-c3ccccc3)o2)CC1 (stereo unspecified) | 76.1% (active)
51 | CC1CCC(NC(=O)c2sccc2-n2cccc2)CC1 (stereo unspecified) | 87.7% (active)
52 | Cc1ccc(F)cc1NC(=O)N1CCN(CCCOC(c2ccc(Cl)cc2)c2ccc(Cl)cc2)CC1 | 6.69% (inactive)
53 | CCCc1cc(=O)[nH]c(SCCOc2ccc(Br)cc2)n1 | 18.1% (inactive)
54 | CSc1nc(N2CCCC2)c2cnn(CCNC(=O)c3cccs3)c2n1 | 9.6% (inactive)
55 | Fc1ccc(F)c(NC(=S)NC2CCCCC2)c1 | 42% (inactive)
56 | CNc1cnc(-c2ccc(O)cc2C)cn1 | 9.26% (inactive)
57 | O=C(O)c1cc(-c2ccccc2F)nc2cc(-c3ccc(Cl)cc3)nn12 | 88.1% (active)
58 | CNC(=O)Cc1noc(-c2cc3c(s2)CCCCCC3)n1 | 43.5% (inactive)
59 | CCc1ccc(CNc2ccc(CNc3ncn[nH]3)cc2)cc1 | 91.1% (active)
60 | CC(NC(=O)COc1ccccc1F)C1CC2CCC1C2 (stereo unspecified) | 95.6% (active)
61 | S=C(c1ccc(-c2ccc(Cl)c(Cl)c2)o1)N1CCOCC1 | 19.5% (inactive)
62 | Oc1ccc(C=NNc2ncc(C(F)(F)F)cc2Cl)c(O)c1O | 17.8% (inactive)
63 | C=CCn1c(=S)[nH]c2sc3c(c2c1=O)CCC(C)C3 (stereo unspecified) | 8.34% (inactive)
64 | COc1ccc(NC(=O)CCc2ccccc2C#N)cc1 | 27.5% (inactive)
65 | C=CCN=c1scc(-c2ccc(Br)cc2)n1N=Cc1cccnc1 | -5.61% (inactive)
66 | Fc1ccc(Cn2nnc3c(=S)nc[nH]c32)cc1 | 101% (active)

Row | SMILES | inhibition
67 | CCc1ccc(NC(=O)CSc2nc(=O)n3ccccc3n2)cc1 | -1.93% (inactive)
68 | Cc1cc(/C=C(/Cl)c2nc(-c3cccs3)no2)cc(C)c1O | 32.2% (inactive)
69 | Nc1nc2c3ccccc3nc(-c3ccccc3)n2n1 | 83.3% (active)
70 | Cc1cccc(-c2ccc(NC(=O)C3CCN(C(=O)c4ccncc4)CC3)cc2)c1 | inactive
71 | COc1ccc(C(C)NC(=O)Cc2ccccc2Cl)cc1F (stereo unspecified) | 74.1% (active)
72 | Cc1cnc(C(=O)NC(C)c2ccccc2OC(C)C)cn1 (stereo unspecified) | -5.8% (inactive)
73 | Cc1ccc(-c2nnc(SCc3c(C)noc3C)o2)cc1 | 79% (active)
74 | S=C(Nc1ccccc1)Nc1nncs1 | 15.5% (inactive)
75 | O=C(Nc1ccnn1C1CCCCC1)c1c(O)cc(F)cc1F | 29.4% (inactive)
76 | COc1cccc(-c2ccc(NC(=O)C3CCCN(Cc4cccc(O)c4)C3)cc2)c1 (stereo unspecified) | 70.1% (active)
77 | CCCCn1c(C2CCCCC2)nc2oc3ccccc3c(=O)c2c1=O | -33.2% (inactive)
78 | O=S(=O)(c1ccc(Cl)cc1)c1nc(Nc2ccc(F)cc2F)sc1Cl | 82.6% (active)
79 | Cc1cc(NC(=O)C2CC2)sc1C(=O)n1ccnc1 | 48.7% (inactive)
80 | COc1ccc(OC)c2c1CN(C1CCCc3ccccc31)CC2O (stereo unspecified) | 95.8% (active)
81 | CCN=c1scc(C)n1N=Cc1cc(Br)c(O)c(Br)c1 | 84.4% (active)
82 | CCC(CC)NC(=O)c1ccc(N2CCCCC2)c([N+](=O)[O-])c1 | 96.8% (active)
83 | O=C(/C=C/c1ccc([N+](=O)[O-])s1)Nc1nnc(C2COc3ccccc3O2)o1 (stereo unspecified) | 101% (active)
84 | COc1ccccc1CNc1nccn(-c2cccc(C)c2)c1=O | 12.8% (inactive)
85 | COCC(=O)Nc1ccc(-c2cc(OC)cc(OC)c2)cc1 | 88.7% (active)
86 | Cn1c(-c2cccc(C(F)(F)F)c2)cc2c(Nc3ccncc3)nccc21 | 97.1% (active)
87 | O=C(NCC(c1ccco1)N1CCc2ccccc21)C(=O)Nc1ccccc1[N+](=O)[O-] (stereo unspecified) | 5.43% (inactive)
88 | Cc1cc(Cl)ccc1OCc1ccc(C(N)=O)cc1 | 68.2% (active)

Row | SMILES | inhibition
89 | COc1c2ccccc2nc2occc12 | 89.7% (active)
90 | COC(=O)c1ccc(C=Cc2ccc3cccc(O)c3n2)cc1 | 63.1% (active)
91 | N#CCc1ccc(Oc2ccc(C(=O)O)cc2)cc1 | 34.3% (inactive)
92 | COC(=O)C(C)Sc1nc2c(c(=O)n(C)c(=O)n2C)n1CCC(C)C (stereo unspecified) | 26.7% (inactive)
93 | CN(C)C(CNC(=O)c1ccc(C(F)(F)F)cc1)c1c(F)cccc1Cl (stereo unspecified) | 8.7% (inactive)
94 | CN(Cc1ccc(F)cc1)Cc1nc(Cc2ccccc2Cl)no1 | 89.3% (active)
95 | c1ccc2c(c1)oc1c(NC3CCCCCC3)ncnc12 | 102% (active)
96 | Fc1ccc(C2=CC(c3ccc4c(c3)OCO4)n3nc(C(F)(F)F)nc3N2)cc1 (stereo unspecified) | 74.3% (active)
97 | O=C(NCCC1CC2CCC1C2)c1ccc(N2CCOCC2)nc1 (stereo unspecified) | 5.89% (inactive)
98 | Cc1ccc(-c2cc(C(F)(F)C(F)F)[nH]n2)cc1 | 86.5% (active)
99 | C=CCn1c(-c2ccc(Cl)cc2Cl)csc1=Nc1cccc(O)c1 | -10.5% (inactive)
100 | Nc1nc(Cl)cc(N2CCN(Cc3ccc4c(c3)OCCO4)CC2)n1 | 6.34% (inactive)
101 | CC(NS(=O)(=O)CC1CCCCC1)c1cc2ccccc2o1 (stereo unspecified) | 91.2% (active)
102 | NC(=O)c1ccn(-c2cccc(Br)c2)n1 | 10.3% (inactive)
103 | Brc1ccc2c(c1)C1CC(c3cccs3)=NN1C(c1cccnc1)O2 (stereo unspecified) | 97.9% (active)
104 | COc1ccc(Cl)cc1C(=O)Nc1cc(-c2cccs2)nn1-c1nc(C)cc(=O)[nH]1 | 96.4% (active)
105 | O=c1c2c3c(sc2[nH]c(=S)n1CC1CCCO1)CCCC3 (stereo unspecified) | 68.2% (active)
106 | CCc1cc(-c2n[nH]c(C)c2-c2nc3ccccc3s2)c(O)c(CN2CCN(C)CC2)c1O | 10.5% (inactive)
